Screens deposited in PubChem by National Center for Advancing Translational Sciences (NCATS).
Shown are actives, neighbours in structure and some others; about 14% of the full set was active somewhere.
FBPA Giardia inh – Giardia lamblia aldolase inhibition; 290,000 compounds, 0.71% hits; purified Giardia FBPA; Potency, µM (top dose mostly 59.6 µM), without a hit: at the highest dose activity, negative = inhibition, hits mostly inhibitors; AID 2451; also: potency is read from the fitted curve at half-maximal effect; nearly all actives have a fitted effect of over 55% in size
Target sequence (A8B2U2 whole entry, looked up): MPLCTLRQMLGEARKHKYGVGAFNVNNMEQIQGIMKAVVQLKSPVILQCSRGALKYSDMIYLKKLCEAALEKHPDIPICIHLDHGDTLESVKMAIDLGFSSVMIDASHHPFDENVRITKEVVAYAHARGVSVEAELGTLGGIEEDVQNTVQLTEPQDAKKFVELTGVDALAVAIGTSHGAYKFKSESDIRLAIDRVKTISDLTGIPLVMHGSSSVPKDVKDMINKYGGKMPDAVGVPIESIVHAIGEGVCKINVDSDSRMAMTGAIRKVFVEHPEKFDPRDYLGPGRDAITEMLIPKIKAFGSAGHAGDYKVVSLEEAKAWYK
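Giardia FBPA (40 nM reagent) was preincubated 10 min at RT with compound (up to 57.5 uM final), then substrate plus GAPDH/TPI/NAD/arsenate coupling system with diaphorase/resazurin was added; resorufin fluorescence (525/598 nm) was read after 20 min.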
Sm TGR block – inhibitors of Schistosoma mansoni thioredoxin glutathione reductase; Q962Y6; purified TGR, DTNB reduction, TNB absorbance 405 nm; Potency, µM (titrated, usually from 114 µM), inactives show top-dose activity change, negative = inhibition, usual class: inhibitors; 360,000 compounds, 3% hits; also: potency is read from the fitted curve at half-maximal effect; nearly all actives have a fitted effect of over 60% in size
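TGR 20 nM + NADPH 100 uM (dispensed conc.), cpd preinc 15 min RT; start with NADPH (500 uM addition) then DTNB (15 mM addition). Kinetic TNB absorbance, 405 nm filter. Four-parameter Hill fit across titration.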
HCMV inh – blocks human cytomegalovirus replication; HFF cells, HCMV-luciferase reporter, 72 h; active compounds read low; activity change, negative = inhibition, % at 57.5 µM; 410,000 compounds, 4.5% hits; in the data active = activity change below about -60%; inconclusive = no clear call, values can overlap the other calls; inactive = above about -39%
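Compounds were evaluated in HFFs infected with an HCMV luciferase reporter virus (MOI 1 PFU/cell). Luciferase in lysates collected 72 h post infection served as the replication measure.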
Pf growth 48h – P. falciparum growth inhibition at 48 hours (one generation). P. falciparum luciferase growth in erythrocytes, 48 h. Potency, µM (top dose mostly 28.7 µM), inactives show at the top dose activity change, negative = inhibition, usual class: inhibitors. AID 504832. 310,000 compounds, 5.9% hits; also: potency is read from the fitted curve at half-maximal effect
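In quantitative HTS format, infected erythrocytes bearing luciferase-reporter parasites were treated for a single generation at 37 C. Luminescence after adding detection reagent served as the growth measure.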
Pf growth 96h – P. falciparum growth inhibition at 96 hour, primary screen for plastid delayed-death inhibitors | Potency, µM (top dose mostly 28.7 µM), for inactives: at the highest dose activity change, negative = inhibition, usual class: inhibitors | 320,000 compounds, 6.9% hits | P. falciparum luciferase reporter growth, 96 h; also: potency is read from the fitted curve at half-maximal effect
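Cell-based qHTS: luciferase-tagged P. falciparum in erythrocytes (2% hematocrit, 0.05% parasitemia final) incubated with compounds for 96 hours, 37 C, 5% CO2; luciferase detection reagent then added and luminescence measured.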
Numbers without * were called inactive; ? = inconclusive; . = not tested or not shown; + = active, no number; ! = not active in a repeat; [ ] = remark or other dose. Unless noted, calls follow the shape of the dose curve; as a rule, active = well fitted curve in the direction sought with a large enough effect; inconclusive = small, poorly fitted or top-dose-only effect, or another doubt; inactive = no such curve, though single readings can be large; an effect the other way counts as inactive or inconclusive. % is scaled to controls: 0 for no effect and ±100 for the full control effect.

SMILES	FBPA Giardia inh	Sm TGR block	HCMV inh	Pf growth 48h	Pf growth 96h
Cc1ncc(CN2CCCC(C(=O)c3cccc(OC(C)C)c3)C2)s1 (stereo not given)	2%	2%	-69*	?	?
C/C(CC(=O)Nc1ccc(Cl)cc1Cl)=N\NC(N)=S	13%	22%	-12	?	?
COCCc1nnc(NC(=O)C23CC4CC(CC(C4)C2)C3)s1	11%	-7%	127	12%	?
CN1CCN(CCCC(=O)c2ccc(F)cc2)CC1	-13%	-8%	8	26%	?
COc1cc2[nH]c(=S)nc(NCCc3ccc(C)cc3)c2cc1OC	9%	-3%	3	2.6µM*	8%
CC(=O)Nc1ccc(S(=O)(=O)N2CCCc3ccccc32)cc1	-3%	-27%	-8	-13%	-23%
O=C(NCc1ccccc1)C(c1cc2ccccc2o1)n1c(=O)c(-c2cc3ccccc3[nH]2)nc2ccccc21 (stereo not given)	.	.	48	.	.
CNS(=O)(=O)c1cccc(C(=O)OCC(=O)c2cc(C)n(-c3ccc4c(c3)OCO4)c2C)c1	-20%	9%	-13	.	5.2µM*
Cc1cc(Cl)ccc1OCC(=O)N(Cc1cccs1)C1CCS(=O)(=O)C1 (stereo not given)	2%	0%	-14	-11%	?
O=C(CCc1nc2ccccc2c(=O)[nH]1)Nc1cc(Cl)ccc1N1CCCCC1	.	0%	-17	10µM*	?
COc1ccc(/C=C2\CCC(C3CCCC3)C2=O)cc1 (stereo not given)	5%	0%	-10	225%	?
O=C(COCc1cc(-c2ccc3c(c2)OCO3)on1)N1CCN(c2ccccc2)CC1	.	1%	32	-12%	10µM*
COc1ccc(C2/C=C\CN(C(=O)c3ccc(C)cc3)[C@H](Cc3ccccc3)C(=O)N2Cc2ccc(F)cc2)cc1 (stereo not given in full)	-6%	-5%	.	4.1µM*	4.1µM*
COc1ccc(C2/C(=C(/O)c3ccc(C)cc3)C(=O)C(=O)N2C)c(OC)c1 (stereo not given)	8%	-12%	2	46%	?
COc1ccc([N+](=O)[O-])c(OC)c1C(=O)NC(=O)Nc1c(F)c(F)c(F)c(F)c1F	2%	3%	4	.	4.7µM*
COc1ccc(CCNC[C@@H](O)c2ccc(O)cc2)cc1OC	-1%	.	.	-9%	-36%
Cc1ncc(CN2CCCC(C(=O)Nc3ccc(-c4cscn4)cc3)C2)cn1 (stereo not given)	.	-22%	-3	29%	-28%
N#CC1=C(N)Oc2cc(N)ccc2C1c1ccc(F)cc1F (stereo not given)	6%	0%	38	1%	5.9µM*
Cc1ccc(S(=O)(=O)NC(CC(C)C)C(=O)NCCCn2nc(C)cc2C)cc1 (stereo not given)	.	-21%	43	?	?
COc1cccc(NC(=O)N(Cc2cc3cc(C)cc(C)c3[nH]c2=O)CC2COCCO2)c1 (stereo not given)	1%	-6%	25	9.3µM*	61%
COc1ccc(/C(C)=N/NC(=O)c2ccncc2)cc1[N+](=O)[O-]	-3%	-1%	13	54%	26%
CC(=O)N1CCC2(CC1)CC(=O)c1cc(OCC(=O)NCc3ccco3)ccc1O2	3%	25µM*	7	-2%	50%
O=C(CN1CCN(c2ccccn2)CC1)N1c2ccccc2CCc2ccccc21	-17%	-10%	-19	15µM*	?
CC1CCN(c2ccc(C(=O)O)cc2N)CC1	-10%	5%	41	35%	3.3µM*
CCOc1ccccc1NC(=O)CCN(c1ccc(C)cc1)S(=O)(=O)c1ccccc1	-5%	-14%	?	?	12µM*
SMILES	FBPA Giardia inh	Sm TGR block	HCMV inh	Pf growth 48h	Pf growth 96h
CCN(CC)S(=O)(=O)c1ccc(N/N=C/c2ccc(O)cc2O)nc1	?	21%	-101*	2.3µM*	3.7µM*
Cc1oc2ccc(O)c(CN3CCCCCC3)c2c1C(=O)Nc1cccc(C(F)(F)F)c1	.	-1%	-86*	.	.
CC(C)CN(c1ccccc1)S(=O)(=O)c1nnc(NC(=O)c2ccco2)s1	17%	35µM*!	?	12%	207%
C=C(c1ccc(O)cc1)c1ccc(O)cc1	2%	30%	-15	-13%	-7%
Cc1cccc(C=Nc2ccc3c(c2)oc2ccccc23)c1O	-3%	-5%	45	51%	-30%
CNc1ccccc1C(C)(C)c1cc(-c2ccc(F)cc2)no1	-2%	-15%	-85*	?	8.3µM*
CC(C)c1ccc(NC(=O)Nc2nc(C(N)c3ccccc3Cl)cs2)cc1 (stereo not given)	.	.	-70*	.	.
COC(=O)[C@]12CCCCC=C1N(Cc1ccc(Cl)cc1Cl)C(=O)[C@H](CC(=O)N1CCC(c3ccccc3)CC1)C2	.	.	-18	.	.
COc1ccc(NC(=O)c2oc3ccc(S(=O)(=O)N4CCC5(CC4)OCCO5)cc3c2C)cc1	-2%	1%	-17	3.7µM*	74%
Cc1cc(NS(=O)(=O)c2ccc(NC(=O)Cc3ccccc3)cc2)nc(C)n1	-10%	6%	42	1%	?
OC(c1ccc(Cl)c(F)c1)c1ncc(-c2ccccc2F)[nH]1 (stereo not given)	.	.	-16	.	.
O=C1CC(=C(c2ccccc2)c2ccccc2)C(=O)N1CCCCN1CCN(c2ccccc2)CC1	?	-12%	0	.	3.3µM*
COc1ccccc1CCC(=O)N(Cc1ccccc1)c1c(N)n(Cc2ccccc2)c(=O)[nH]c1=O	.	-13%	-3	?	8.3µM*
Cn1c(SCC(=O)NC(=O)Cc2ccccc2)nnc1-c1ccc(F)cc1	.	.	4	.	.
Cc1ccc(-c2cc(C(=O)NCc3ccccn3)c3ccccc3n2)cc1C	-5%	-4%	4	8.3µM*	-8%
CN1OC[C@@H]2COc3ccc4ccccc4c3[C@@H]21	1%	2%	-32	13µM*	90%
O=C(Nc1ccccc1-c1nnc(SCc2ccccc2Cl)o1)c1ccccc1	3%	-18%	26	?	59%
O=C(c1cc(COc2c(F)cccc2F)on1)N1CCC(c2ccccc2F)C1 (stereo not given)	0%	9%	-1	20%	9.3µM*
COc1ccc2nc3c(cc2c1)c(NC(=O)c1cccs1)nn3CC(C)C	?	1%	-84*	?	31%
NC1=NC(=O)/C(=C/c2ccc(Br)cc2)S1	-4%	-1%	-20	13%	2.3µM*
COc1ccc2c(CN3CCN(Cc4ccccc4)CC3)cc(=O)oc2c1	.	.	-31	.	.
COC(=O)/C=C1\N/C(=N/c2nc(C)c3cc(OC)ccc3n2)NC1=O	22%	4%	.	?	-16%
COC(=O)c1ccc(NC(=O)CCc2nnc3ccc(NCc4ccco4)nn23)cc1	3%	?	+	?	20%
Cc1ccc(CSc2nnc(SCC(=O)N/N=C/c3ccc(C(=O)O)cc3)s2)cc1	15%	-7%	-66*	155%	142%
COc1ccc(NC(=O)C(=O)NCCc2sc(-c3ccc(Cl)cc3)nc2C)cc1	.	15%	23	.	.
O=S(=O)(NCc1cccs1)c1ccc(Br)cc1	0%	5%	?	3%	0%
